Screen size: about 2,400 compounds; about 750 (31%) were called active. Some of the results follow. Unmarked numbers belong to inactive results.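 Rule for the calls: active = median signal gain over dofetilide-blocked control wells reaching their mean plus 3 SD, so readout 1 at least 0; inactive = the rest.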

This assay deals with Voltage-gated inwardly rectifying potassium channel KCNH2 (Homo sapiens) (UniProt Q12809). The assay is described as follows: modulators restoring hERG flux under dofetilide – cell-based, thallium flux, duplicate retest, dofetilide IC70, confirmation (AID 1835). The settings on record: hERG cell line, FluxOR thallium flux, dofetilide-blocked; at 10 µM; hits give high values.
Chain of Voltage-gated inwardly rectifying potassium channel KCNH2 (Homo sapiens) (Q12809 whole entry, looked up): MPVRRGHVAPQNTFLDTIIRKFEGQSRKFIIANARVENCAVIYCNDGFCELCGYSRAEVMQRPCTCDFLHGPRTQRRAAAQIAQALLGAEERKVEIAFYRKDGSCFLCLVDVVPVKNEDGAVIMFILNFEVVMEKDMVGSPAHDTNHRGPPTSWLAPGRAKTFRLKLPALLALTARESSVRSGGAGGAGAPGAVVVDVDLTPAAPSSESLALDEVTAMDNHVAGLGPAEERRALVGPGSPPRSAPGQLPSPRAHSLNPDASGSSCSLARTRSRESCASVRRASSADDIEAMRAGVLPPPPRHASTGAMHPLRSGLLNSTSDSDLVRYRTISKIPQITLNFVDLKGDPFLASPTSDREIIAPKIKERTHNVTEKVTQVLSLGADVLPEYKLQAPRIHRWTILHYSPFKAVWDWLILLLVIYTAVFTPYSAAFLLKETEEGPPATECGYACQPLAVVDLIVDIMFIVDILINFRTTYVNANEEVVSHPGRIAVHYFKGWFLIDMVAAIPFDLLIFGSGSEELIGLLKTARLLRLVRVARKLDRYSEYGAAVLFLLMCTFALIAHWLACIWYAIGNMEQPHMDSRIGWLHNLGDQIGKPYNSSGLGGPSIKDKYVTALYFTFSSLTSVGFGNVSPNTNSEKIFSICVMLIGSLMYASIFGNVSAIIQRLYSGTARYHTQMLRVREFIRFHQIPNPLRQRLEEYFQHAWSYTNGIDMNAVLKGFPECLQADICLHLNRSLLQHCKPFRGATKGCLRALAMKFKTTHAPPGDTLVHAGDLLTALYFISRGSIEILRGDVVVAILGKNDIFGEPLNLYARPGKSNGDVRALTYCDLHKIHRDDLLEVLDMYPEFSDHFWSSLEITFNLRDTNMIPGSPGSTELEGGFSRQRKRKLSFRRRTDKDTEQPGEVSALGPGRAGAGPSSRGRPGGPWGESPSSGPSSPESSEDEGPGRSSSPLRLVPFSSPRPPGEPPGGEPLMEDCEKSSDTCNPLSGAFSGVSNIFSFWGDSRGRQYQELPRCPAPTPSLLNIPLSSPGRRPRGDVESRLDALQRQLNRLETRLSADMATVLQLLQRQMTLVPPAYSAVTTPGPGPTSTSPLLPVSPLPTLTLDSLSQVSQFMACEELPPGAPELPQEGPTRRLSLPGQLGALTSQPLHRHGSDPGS
On to `O=C(c1ccc2c(c1)N(Cc1ccccc1F)C(=O)c1ccccc1S2(=O)=O)N1CCCC1`, for which the activity increase over dofetilide control, less the hit threshold is -10%. To `CC(C)C(NC(=O)c1ccccc1)C(=O)N/N=C\c1ccco1` (stereo not drawn) belongs -17%; to `Cc1nc(Oc2ccc(Cl)cc2)c2oc3ccccc3c2n1`, -9%. To `COc1ccccc1C(=O)NNC(=O)C(=O)NC(C)(C)C` belongs 21% (active); to `Cc1ccc(CNC(=O)CN(C(=O)C2(C)CC(=O)N=C3C=CC=CN32)c2ccccc2F)cc1` (stereo not drawn), -8%.

Take `Cc1ccc(Nc2cc(C)nn2-c2nc(C)cc(=O)[nH]2)cc1`: the activity increase over dofetilide control, less the hit threshold was 40% (active). To `CC(=O)c1c(C)[nH]c(-c2ccccc2)nc1=S` belongs -4%.

Consider `O=C(O)CN1C(=O)C(=O)N(Cc2ccc(C(F)(F)F)cc2)C1=O`, for which the activity increase over dofetilide control, less the hit threshold is 6% (active). The value for `O=C(NC(=S)NNC(=O)[C@H]1C[C@@H]1c1ccccc1)c1cccc(F)c1` was -14%. The value for `CCOC(=S)NC(=O)c1sc2ccccc2c1Cl` was 40% (active); that for `Cc1ccc(C(=O)NNC(=S)NC(=O)c2ccc(Cl)cc2)cc1` was -23%.

`Cc1nc2ccccc2n1-c1ccccc1`: the activity increase over dofetilide control, less the hit threshold is 3% (active). In the case of `COc1ccc(C(=O)Nc2ccccc2C(=O)O)cc1Cl`, the activity increase over dofetilide control, less the hit threshold is 5% (active). To `O=C(c1csc(Nc2ccccc2Cl)n1)N1CCCC1` belongs 6% (active); to `Cc1ccc2nc(SCC(=O)N3CCCCCC3)nc(=O)n2c1`, -20%. Regarding `O=C(O)c1cccc2cc(-c3ccccc3)oc(=O)c12`, the activity increase over dofetilide control, less the hit threshold is -13%. To `COc1cccc(CN=c2c([N+](=O)[O-])nn(-c3ccccc3C)n2O)c1` belongs -15%; to `COc1ccc(C(=O)NN/C(C)=C/C(=O)c2ccccc2)cc1`, -26%; to `S=C(N/N=C/c1ccc(Cl)cc1)N1CCOCC1`, -47%. As to `Cc1csc2c(N3CCCCC3)ncnc12`, the activity increase over dofetilide control, less the hit threshold is -8%. The value for `COc1ccccc1NC(=O)C1CCCN1C(=O)Nc1ccc(F)cc1` (stereo not drawn) was -14%. The value for `CCc1nnc(NC(=O)c2cccc(S(=O)(=O)N3CCN(c4ccccc4)CC3)c2)s1` was -17%.

For the compound `CSc1ccc(/C=N/NC(=O)c2cccs2)cc1`, the activity increase over dofetilide control, less the hit threshold is -17%. Take `CCOC(=O)N1CCN(C(=O)CCn2c(=S)[nH]c3ccsc3c2=O)CC1`: the activity increase over dofetilide control, less the hit threshold is -6%. Consider `CC(=O)Nc1ccc2nc(NC(=O)c3ccc([N+](=O)[O-])o3)sc2c1`, for which the activity increase over dofetilide control, less the hit threshold is 5% (active). To `Cc1ccnc(N2CCC(C(=O)Nc3ccc(Oc4ccccc4)cc3)CC2)n1` belongs -11%. In the case of `Cc1nc2c(C(=O)NCc3cccs3)cnn2c(C)c1Cc1ccccc1`, the activity increase over dofetilide control, less the hit threshold is -12%. The value for `COc1ccccc1C(=O)NNC(=O)C(=O)NCc1ccccc1` was 16% (active). In the case of `C=CCN(CC=C)C(=S)NC(=O)/C=C/c1ccc(OC)cc1`, the activity increase over dofetilide control, less the hit threshold was 1% (active).

`CC(O)C(NS(=O)(=O)c1ccc(Cl)cc1)C(=O)OCc1cc([N+](=O)[O-])cc2c1OCOC2` (stereo not drawn): the activity increase over dofetilide control, less the hit threshold is -12%.

Consider `CCC(C)N(C(=O)CSc1nnc(NC(C)C)s1)C1CCS(=O)(=O)C1` (stereo not drawn), for which the activity increase over dofetilide control, less the hit threshold was -11%. The value for `CCN(C(=S)NC(=O)c1ccccc1Br)C1CCCCC1` was 80% (active); that for `CC(C)C(=O)Nc1ccc2c(c1)Cc1cc(NC(=O)C(C)C)ccc1-2` was -3%; that for `CCOC(=O)C1=C(O)/C(=C/c2ccc(OCC(=O)O)c(OC)c2)SC1=Nc1ccc(OCC)cc1` was -9%. Regarding `COC(=O)c1ccc(NC(=O)COC(=O)C2CC(=O)N(Cc3ccccc3)C2)cc1` (stereo not drawn), the activity increase over dofetilide control, less the hit threshold was -29%. The value for `O=C(C[n+]1ccccc1)N/N=C/c1ccc(Cl)c(Cl)c1` was -13%; that for `O=C(Nc1cccnc1)c1cc(-c2cccs2)on1` was -16%. As for `O=C(O)Cn1cc(CN2CCOCC2)c2ccccc21`, the activity increase over dofetilide control, less the hit threshold is -22%. The value for `CCSc1nc2c(sc3ccccc32)c(=O)n1C(C)C` was 25% (active). As to `CCOc1cccc(/C=N/NC(=O)c2ccc3c(c2)OCCO3)c1O`, the activity increase over dofetilide control, less the hit threshold is -10%. Take `CCCn1c(SC(C)C(=O)N2CCOCC2)nc2ccc(Br)cc2c1=O` (stereo not drawn): the activity increase over dofetilide control, less the hit threshold was -11%. The value for `Cc1ccc(N=Nc2ccc(O)c3ncccc23)cc1` was 40% (active); that for `Cc1cc(C)c2nc(NC(=O)CN3C(=O)NC4(CCCC4)C3=O)sc2c1` was -10%. As to `O=C(NCc1ccccc1)C(=O)Nc1nc(C23CC4CC(CC(C4)C2)C3)cs1`, the activity increase over dofetilide control, less the hit threshold is 18% (active). To `CCOC(=O)N1CCN(c2c(-c3ccc(C)c(C)c3)c(=O)c2=O)CC1` belongs 1% (active); to `COc1cccc(OC)c1OCCOCCN1CCN(C)CC1`, -17%; to `CCc1ccc(C(=O)NNC(=O)c2ccc(=O)n(C)n2)cc1`, -5%. The value for `CN1CCN(c2nnc(-c3cccs3)c3ccccc23)CC1` was -13%; that for `O=c1[nH]c(=S)[nH]c2c1C(c1ccc(Br)cc1)c1c([nH]c(=S)[nH]c1=O)O2` was -17%; that for `COCCN1C(=O)c2oc3cc(C)c(C)cc3c(=O)c2C1c1ccc(O)cc1` (stereo not drawn) was -7%. Regarding `O=C(CN1CCN(c2ccccc2O)CC1)NC(=O)NCc1ccco1`, the activity increase over dofetilide control, less the hit threshold was -17%.

Regarding `Cc1cc(C)cc(OCc2nnc(SCC(=O)Nc3ccccc3)o2)c1`, the activity increase over dofetilide control, less the hit threshold was -19%. The value for `Cc1ccc(Oc2ccc(OCC(=O)NC(CC(C)C)C(=O)O)cc2)cc1` (stereo not drawn) was -20%. The value for `O=C1Nc2ccc(Br)cc2C1Cc1ccccc1F` (stereo not drawn) was -17%; that for `Cc1cc(C=O)c2c(c1)C=CC1(Oc3ccccc3C(=O)N1C)O2` (stereo not drawn) was -29%.

As for `COc1ccc(NC(=O)C2CC3CCC2C3)c(OC)c1` (stereo not drawn), the activity increase over dofetilide control, less the hit threshold is -8%.

For the compound `Cc1cccc(C(=O)NNC(=S)NC(=O)c2ccccc2)c1`, the activity increase over dofetilide control, less the hit threshold was -20%.

In the case of `CNC(=O)c1cc(C(=O)c2ccc(F)cc2C(F)(F)F)c[nH]1`, the activity increase over dofetilide control, less the hit threshold is -7%. To `COC(=O)c1sccc1NC(=S)N1CCN(C)CC1` belongs -19%; to `O=C1NCCN1Cc1ccccc1F`, -20%.

As to `Nc1ccc(NC(=O)Nc2ccc(N)cc2)cc1`, the activity increase over dofetilide control, less the hit threshold is -3%.

`O=C1NC(=O)/C(=C/c2cc3c(cc2Br)OCO3)S1`: the activity increase over dofetilide control, less the hit threshold was -17%. To `CCC1CCCCN1C(=S)NC(=O)c1cccc([N+](=O)[O-])c1` (stereo not drawn) belongs 36% (active); to `ON/C=N/C(=S)Nc1ncc(C(F)(F)F)cc1Cl`, 22% (active); to `CSCC[C@H](NC(=O)Nc1ccc(C)cc1C)C(=O)O`, -8%. Regarding `S=c1[nH]cnc2scc(-c3ccc(Br)cc3)c12`, the activity increase over dofetilide control, less the hit threshold is 33% (active). The value for `O=C(NC(=S)N(CCCCO)C1CCCCC1)c1sc2ccccc2c1Cl` was 29% (active). To `Cc1ccsc1/C=N/NC(=O)CNC(=O)c1ccccc1` belongs -2%; to `Cc1ccc(C(C)C)cc1OCC(=O)Nc1ccc(N2CCCCC2)cc1`, -11%; to `Nc1ccc(C(=O)OCC(=O)N2CCN(C(=O)c3ccco3)CC2)cc1[N+](=O)[O-]`, -16%. The value for `O=C(N/N=C\c1coc2ccccc2c1=O)c1ccco1` was -24%; that for `Cc1cc(S(=O)(=O)NCC(C)C)ccc1OCC(=O)NCc1ccccn1` was -29%. As for `O=C(COc1ccc(Cl)cc1Cl)NC(=S)Nc1ccccc1C(=O)O`, the activity increase over dofetilide control, less the hit threshold was -6%. To `CSc1nc(=S)cc(C)[nH]1` belongs 5% (active); to `O=C(O)CCSc1ncnc2sc(-c3ccccc3)cc12`, 9% (active); to `Cc1ccc(/C=C/C(=O)C2C(=O)c3ccccc3C2=O)cc1`, 42% (active). To `CC(NC(=O)C1CCN(S(=O)(=O)c2cccc3cccnc23)CC1)c1ccccc1` (stereo not drawn) belongs -15%; to `C=CCn1c(=S)[nH]c2scc(-c3ccc(C)o3)c2c1=O`, 72% (active); to `Cc1ccc2cc(CCNC(=O)C(=O)c3c(C)[nH]c4ccccc34)c(=O)[nH]c2c1`, -20%. With `COc1nnc(-c2ccc(C)c(S(=O)(=O)NC(C)(C)CO)c2)c2ccccc12`, the activity increase over dofetilide control, less the hit threshold is -17%. To `Cc1ccc(-n2ncc3c2CCCC3NC(=O)c2csnn2)cc1C` (stereo not drawn) belongs 21% (active); to `O=C(NC(=S)N1CCN(c2ccc(Cl)cc2[N+](=O)[O-])CC1)c1cccs1`, 12% (active); to `O=C(NC(=S)Nc1nc2ccccc2s1)c1cccs1`, 52% (active). The value for `C=CCNC(=O)COc1ccc(Oc2ccccc2)cc1` was -6%; that for `Cn1cc([N+](=O)[O-])c(C(=O)NCc2cc3cc(Cl)ccc3[nH]2)n1` was -12%. In the case of `CNC(=S)N/N=C/c1cc(Br)cc(Br)c1O`, the activity increase over dofetilide control, less the hit threshold was -3%. To `O=C(Nn1cnnc1)c1ccncc1` belongs -14%; to `Cn1c(=O)[nH]c(=O)c2c1nc(CN1CCN(c3ccccc3F)CC1)n2CCCc1ccccc1`, -7%; to `CCOc1ccc(C(=O)N(CN2CCCC2=O)c2ccc(C)cc2)cc1`, 10% (active). The value for `Cc1ccc(C(=O)NNC(=S)NC(=O)c2ccccc2)cc1` was -40%.

For the compound `O=C(COc1ccc(Br)cc1Br)NC(=S)N1CCCc2ccccc21`, the activity increase over dofetilide control, less the hit threshold was 6% (active).

Consider `CCOC(=O)N1CCN(C(=O)CSc2nc3c([nH]c4ccccc43)c(=O)n2CC)CC1`, for which the activity increase over dofetilide control, less the hit threshold is 0%. The value for `O=C(CS(=O)(=O)Cc1ccccc1)Nc1ccc(Cl)cn1` was -11%; that for `CC1=CCC[C@@H]2[C@@](C)(CC/C(C)=C/C(=O)O)[C@H](C)CC[C@@]12C` was 84% (active); that for `Cc1nn(C)cc1C(=O)Nc1ccc2c(c1)OCCO2` was -8%. The value for `Cc1cc(NC(C)C)n2c(nc3ccccc32)c1C#N` was -18%; that for `Cc1ccc(N2CCN(C(=O)N3CCCC3)CC2)cc1C` was 5% (active); that for `O=C(COc1ccccc1)Nc1nnc(-c2ccc(Cl)s2)o1` was -9%. To `CCc1ccc(S(=O)(=O)NC(=S)NC2CCCCC2)cc1` belongs 35% (active); to `COCc1cc(C)nc(OCC(=O)N/N=C/c2ccc(-c3cc([N+](=O)[O-])ccc3Cl)o2)c1C#N`, -7%. With `CSC(=S)N/N=C/c1ccccc1`, the activity increase over dofetilide control, less the hit threshold was 34% (active). The value for `COC(=O)Nc1c(-c2ccccc2)nc2ccccn12` was -4%; that for `CCCn1nnnc1NC(=O)c1cc(Cl)ccc1Cl` was -8%.

(Values after PubChem BioAssay AID1835 (Johns Hopkins Ion Channel Center, 2009).)
